# Out of some 2,100 compounds screened, about 650 (31%) were called active. Not shown: some 16% with an inconclusive outcome. Calls come from the whole dose curve; as a rule, active = well fitted inhibition curve with a large enough effect; inconclusive = small, poorly fitted or top-dose-only effect; inactive = flat fitted curve, though single readings scatter. This is one part of the list.
# Assay: qHTS for inhibitors of Vif-A3G interactions: Cherry picks; note: nearly all actives have a fitted effect of over 80% in size; for activity, negative = fluorescence increase: % of control where 0% means no effect
# Conditions: HeLa A3G-eYFP + Vif (tagged APOBEC3G with the HIV-1 protein that degrades it), 24 h; Potency: eYFP fluorescence increase; series mostly up to 36.9 µM; activity, negative = fluorescence increase: at the top concentration
# From the text: The recent discovery and characterization of host restriction factors, which provide a potent defense to invading retroviruses, has provided new targets for antiviral drug development. APOBEC3G (A3G) and APOBEC3F (A3F) are potent cytidine deaminases that block HIV-1 replication; HIV-1 expresses the Vif protein, which counteracts A3G and A3F by binding to them and inducing their proteasomal degradation. The Vif-A3G and Vif-A3F interactions provide two potential targets for development of small molecules which can interfere with the ability of Vif to degrade A3G or A3F. […] To identify inhibitors that can interfere with Vif mediated degradation of A3G and A3F, we have developed Hela cell lines that stably express A3G or A3F tagged with eYFP at the C-terminal end (A3G-eYFP or A3F-eYFP, respectively) and Vif. In the absence of an inhibitor, Vif induces degradation of A3G-eYFP and A3F-eYFP, and the cells are not fluorescent. In the presence of an inhibitor, it is expected that Vif will be unable to degrade A3G-eYFP and/or A3F-eYFP, resulting in an increase in yellow fluorescence. In this assay, Vif A3G was screened against the cherry picks ordered from the MLSMR. NIH Chemical Genomics Center [NCGC] NIH Molecular Libraries Probe Centers Network [MLPCN] MLPCN Grant: MH093245 Assay Submitter (PI): Vinay Pathak, National Cancer Institute
# A3G-Vif cells were harvested from T225 flask and resuspended in phenol free OPTI-MEM medium with 5% FBS. Then 5 uL of 140,000 cells/mL resuspended cells was dispensed into each well of low base Aurora COC 1,536-well plates (black walled, clear bottom) using a Multidrop Combi dispenser. After overnight culture at 37 deg C with 5% CO2, a total of 23 nL of compounds at 5 selected concentrations from the NPC or positive control (2 mM stock of MG132) in DMSO was transferred to each well of the assay plate using a pintool (Kalypsys, San Diego, CA), and the plates were further incubated at 37 deg C with 5% CO2 for 24 hours. After that, the plates were measured on Acumen Explorer (TTP Lab Tech). The fluorescence was detected by 488 nm/Ex and […].
# Potency is the fitted concentration of half-maximal effect.
SMILES,"activity, negative = fluorescence increase",Potency
CN(C)CCCN(C(=O)/C=C/c1cccs1)c1nc2ccc(F)cc2s1,-28.8% [at 46.1 µM] (inactive),–
N#CC1=C(N)Oc2ccc3ccccc3c2C1c1cccnc1 (stereo unspecified),-12.2% (inactive),–
CCN1/C(=C/c2ccc3ccccc3[n+]2CC)C=Cc2ccccc21,–,9.2 µM (active)
O=Cc1s/c(=N\S(=O)(=O)c2ccccc2)n(CCCCl)c1Cl,-29.7% [at 46.1 µM] (inactive),–
CC(OC(=O)/C(C#N)=C/c1ccc(N(C)C)cc1)C(=O)N(C)Cc1ccccc1 (stereo unspecified),–,18.4 µM (active)
COc1ccc(-c2cc(NC=O)c3ncc(-c4ccc(OC)c(OC)c4)n3c2)cc1OC,-17.9% (inactive),–
CC1CCCCC1NC(=O)/C(C#N)=C/C=C/c1ccccc1[N+](=O)[O-] (stereo unspecified),-0.675% (inactive),–
Oc1cccc(Nc2nc(O)c(/C=C3\C=Nc4ccccc43)s2)c1,–,23.1 µM (active)
CN(C)c1ccc(/C=C/c2ccnc3ccccc23)cc1,–,18.4 µM (active)
N#Cc1c(C(F)(F)F)cc(-c2cccs2)nc1SCC(=O)Nc1cccc(C(F)(F)F)c1,–,18.4 µM (active)
Cc1c2ccccc2nc2c(F)c(NC(C)C)c(F)c(F)c12,–,10.3 µM (active)
Cc1ccccc1/C=C\c1nc2ccccc2c(=O)[nH]1,-2.02% (inactive),–
COc1ccc(-n2nnnc2S(=O)(=O)Cc2ccc(C(=O)O)cc2)cc1,0.257% (inactive),–
c1ccc(-c2cccc(-c3ccccn3)n2)nc1,-1.7% (inactive),–
COC(=O)c1cccc(NS(=O)(=O)c2ccc(OC)cc2)c1C,-1.35% (inactive),–
Cc1ccc(C(=O)NC(=C(Cl)Cl)S(=O)(=O)c2ccc(Cl)cc2)cc1,-21.2% (inactive),–
O=C(Nc1ccc(Cl)cn1)c1cccc(S(=O)(=O)N2CCCCCC2)c1,-4.99% (inactive),–
CCOC(=O)c1c(NC(=O)c2ccc(S(=O)(=O)N3CCC(C)CC3)cc2)sc2c1CCN(C)C2,–,18.4 µM (active)
Cn1cccc1/C=C1\CC(C(C)(C)C)C/C(=C\c2cccn2C)C1=O (stereo unspecified),–,7.31 µM (active)
COC(=O)C1C2CC3c4[nH]c5cc(OC)ccc5c4CCN3CC2CC(OC2CCCCO2)C1OC (stereo unspecified),–,20.6 µM (active)
CCN(CC)c1ccc(/C=C/C2=C3C=CC=CC3NC=C2)cc1 (stereo unspecified),–,18.4 µM (active)
Cc1cc(C)c2cc3c(N)c(C(=O)Nc4c(C)[nH]c(=O)[nH]c4=O)sc3nc2c1,–,18.4 µM (active)
O=C1/C(=C/c2c[nH]c3ccccc23)CCC/C1=C\c1c[nH]c2ccccc12,–,18.4 µM (active)
COc1cc(OC)c(OC)cc1/C=C1\Oc2cc(OCC(=O)N3Cc4ccccc4C[C@H]3C(=O)O)ccc2C1=O,–,4.11 µM (active)
O=[N+]([O-])c1ccc(N/N=C/c2c[nH]c3ccccc23)c(S(=O)(=O)Nc2ccc(Cl)cc2)c1,–,18.4 µM (active)
Nc1nonc1-c1nc2ccccc2n1Cc1ccc(F)cc1,-10% (inactive),–

SMILES,"activity, negative = fluorescence increase",Potency
C/C(=N\NC(=S)NC(C)C)c1ccc(C(C)(C)C)cc1,-8.17% [at 46.1 µM] (inactive),–
CN[C@H]1CCc2cc(OC)c(OC)c(OC)c2-c2ccc(N(C)CC(OC)OC)c(=O)cc21,-9.29% (inactive),–
C=CCSc1nc2sc3c(c2c(=O)n1CC)CCC3,1.48% [at 46.1 µM] (inactive),–
O=C1CC(c2ccccc2)Cc2[nH]c(=O)c(-c3nc(-c4cccc(Cl)c4)cs3)cc21 (stereo unspecified),-19.9% [at 46.1 µM] (inactive),–
C[C@]1(O)CC(=O)C=C[C@H]1Nc1ccccc1,3.1% (inactive),–
COc1ccc(-c2nc3cnccn3c2NC2CCCCC2)cc1-c1cccc(Cl)c1,-13.1% [at 46.1 µM] (inactive),–
O=C(NC(=S)Nc1ccc(N2CCCCC2)c(Cl)c1)c1ccc2c(c1)OCCO2,-0.693% [at 46.1 µM] (inactive),–
O=C(Cn1ncc(Cl)c(Cl)c1=O)NC(=O)NC1CCCCC1,0.0571% (inactive),–
COc1cccc(Cn2c(-c3nonc3N)nc3ccccc32)c1,-12.7% (inactive),–
N#C/C(=C\c1cccc(O)c1)c1nc2ccccc2o1,–,3.14 µM (active)
CC(=O)c1cccc(-c2ccnc3c2CC(C(=O)NCc2ccco2)O3)c1 (stereo unspecified),-11.6% (inactive),–
Cc1cc(C)cc(NC(=O)Cn2cc(C(=O)C3CCCCC3)c3ccccc32)c1,–,20.6 µM (active)
COc1ccc(C(=O)NC2CCCc3ccccc32)cc1[N+](=O)[O-] (stereo unspecified),1.3% (inactive),–
CC(=O)c1ccc2cccc3c2c1N=CN3C,–,15.8 µM (active)
CCOc1ccccc1C1CC(c2cccs2)=NN1S(C)(=O)=O (stereo unspecified),–,13 µM (active)
COc1cc(/C=N/Nc2cc(C)nc(NS(=O)(=O)c3ccccc3)n2)ccc1O,7.07% [at 46.1 µM] (inactive),–
O=C(Cc1cc2ccccc2o1)NCc1ccc(F)cc1,-2.9% (inactive),–
Cc1ccc(Cn2c(SCc3ccc(C(=O)NC4CCCC4)cc3)nc3ccncc32)cc1,3.2% [at 46.1 µM] (inactive),–
COc1cccc(Cn2c(-c3nonc3NC(C)=O)nc3ccccc32)c1,-5.99% [at 46.1 µM] (inactive),–
CN(C)/C=N/C1=C(C#N)C(c2cccs2)c2ccc3ccccc3c2O1 (stereo unspecified),-4.1% (inactive),–
COc1nc(-c2ccccc2)cc(-c2ccc3c(c2)OCO3)c1C#N,-8.86% (inactive),–
COc1ccc(C(=O)c2cc([N+](=O)[O-])ccc2N2CCCC2)cc1,-0.081% (inactive),–
COc1ccc(COn2c(=O)c(C)[n+]([O-])c3ccccc32)cc1OC,-5.61% (inactive),–
O=C(OCCC12CC3CC(CC(C3)C1)C2)c1ccc(NCc2cc(O)ccc2O)cc1,-3.77% (inactive),–
COc1ccc2nc(SCC(C)=O)c(C#N)cc2c1,–,3.26 µM (active)

# Source: PubChem BioAssay AID651812 (National Center for Advancing Translational Sciences (NCATS), 2012)
